Test results reported in PubChem BioAssay (NCATS).
Inconclusive results are not listed. Calls of active or inactive are those of the source. Calls follow the shape of the dose curve; as a rule, active = well fitted inhibition curve with a large enough effect; inconclusive = small, poorly fitted or top-dose-only effect; inactive = flat fitted curve, though single readings scatter.

How the values were obtained:
Assay in all cases: Cytotoxic Profiling of Annotated Libraries Using Quantitative High-Throughput Screening (AID 1296008); also: nearly all actives have a fitted effect of over 60% in size
Conditions in all cases: Five cell lines viability, CellTiter-Glo ATP luminescence, 48-72 h; max response: active compounds read low
CRL-7250 = system: CRL-7250
Summary of the method: (§1)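 Compounds were pin-transferred onto cells and incubated 48 or 72 hr at 37 degree Celsius, 95% humidity. CellTiter-Glo was added, plates sat 10 min at room temperature, then ATP-coupled luminescence was imaged as the viability read-out.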

HEK293 = system: HEK293
Summary of the method: as §1

HaCat = system: HaCat
Summary of the method: as §1

KB-3-1 = system: KB-3-1
Summary of the method: as §1

NIH3T3 = system: NIH3T3
Summary of the method: as §1

Measured: max response
% is scaled to controls: 0 for no effect and ±100 for the full control effect.

OC[C@@]1(O)CO[C@H](OC[C@H]2O[C@@H](OCCc3ccccc3)[C@H](O)[C@@H](O)[C@@H]2O)[C@@H]1O
inactive: CRL-7250 -3.48% | HEK293 -5.84% | HaCat | KB-3-1 -0.728% | NIH3T3 5%

CC(C)(O)/C=C/C(=O)[C@](C)(O)[C@H]1[C@H](O)C[C@@]2(C)[C@@H]3CC=C4[C@@H](C=C(O[C@@H]5O[C@H](CO)[C@@H](O)[C@H](O)[C@H]5O)C(=O)C4(C)C)[C@]3(C)C(=O)C[C@]12C
inactive: CRL-7250 -3.34% | HEK293 -7.75% | HaCat | KB-3-1 0.874% | NIH3T3 1.79%

COc1ccnc(CCc2nc3ncccc3[nH]2)c1
inactive: CRL-7250 -4.02% | HEK293 -80.6% | HaCat | KB-3-1 | NIH3T3 3.19%

COc1cc(CC2COC(c3ccc(OC4OC(CO)C(O)C(O)C4O)c(OC)c3)C2CO)ccc1O (stereo not given)
inactive: CRL-7250 | HEK293 0.464% | HaCat | KB-3-1 | NIH3T3

Cc1nc2cc(-c3cc(F)cc(C#N)c3)ccc2s1
inactive: CRL-7250 -5.31% | HEK293 -12.9% | HaCat -10.9% | KB-3-1 0.518% | NIH3T3

COc1ccc(C2COc3cc(O)ccc3C2)c(O)c1OC (stereo not given)
inactive: CRL-7250 | HEK293 -9.14% | HaCat | KB-3-1 1.88% | NIH3T3 -7.34%

COc1cc(/C=C/c2ccccc2)c(C(=O)O)c(O)c1CC=C(C)C
inactive: CRL-7250 -4.97% | HEK293 2.12% | HaCat | KB-3-1 6.27% | NIH3T3 3.69%
